Source: PubChem BioAssay (Sanford-Burnham Center for Chemical Genomics)
SENP8 block-1: SENP8 protease inhibition; 330,000 tested, 1.2% active; AID 2540; purified SENP8, Z-RLRGG-aminoluciferin cleavage, luminescence; Q96LD8; inhibition, % at 10 µM; in the data active = inhibition above about 50%
SENP8 block-2: SENP8 (human) protease inhibition; inhibition, % at 20 µM; Q96LD8; recombinant SENP8, Nedd8 substrate fluorescence; AID 602440; 360,000 tested, 0.64% active; in the data active = inhibition mostly above about 40%, no sharp cut-off; inactive = mostly below about 27%
PPC-1+TRAIL kill: PPC-1 cancer cell killing with TRAIL present; cell killing (% activity), % at 4 µM or 5 µM; PPC-1 cells + TRAIL, ATPLite viability luminescence; AID 1443; 220,000 tested, 0.41% active;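 active = cell killing above 50% in the first pass at 4 µM, then a duplicate retest at 5 µM averaging 50% or more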;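 also: plate controls were cells with TRAIL plus DMSO for no effect and medium-only wells lacking cells for full effect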
SENP6 inh: blocks the human protease SENP6; 330,000 tested, 1.8% active; inhibition, % at 10 µM; Recombinant SENP6 catalytic domain, aminoluciferin luminescence; AID 2599;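 active = inhibition above about 50% at the single tested dose, limit read from the data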;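 also: plate controls were DMSO wells with enzyme for no effect and DMSO wells lacking enzyme for full effect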
Target sequence (Q9GZR1 628-1112 limits assumed): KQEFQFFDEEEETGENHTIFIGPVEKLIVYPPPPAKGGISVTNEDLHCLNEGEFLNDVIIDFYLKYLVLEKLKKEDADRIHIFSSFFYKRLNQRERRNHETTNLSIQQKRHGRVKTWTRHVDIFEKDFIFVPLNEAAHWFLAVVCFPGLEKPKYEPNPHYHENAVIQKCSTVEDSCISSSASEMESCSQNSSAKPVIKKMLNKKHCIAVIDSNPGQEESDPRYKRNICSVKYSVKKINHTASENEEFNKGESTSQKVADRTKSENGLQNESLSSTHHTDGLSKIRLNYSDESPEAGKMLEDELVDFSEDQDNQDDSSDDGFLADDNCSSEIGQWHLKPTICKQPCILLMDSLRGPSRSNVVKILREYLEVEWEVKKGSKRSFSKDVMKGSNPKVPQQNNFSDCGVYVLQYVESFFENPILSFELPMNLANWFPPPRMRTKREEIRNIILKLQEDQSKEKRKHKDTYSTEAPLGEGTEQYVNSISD
C8 TRAIL sens: caspase-8 TRAIL sensitization. NB7+C8 cells + TRAIL, ATPlite viability luminescence. inhibition (viability loss, TRAIL sensitization), % at 10 µM. 360,000 tested, 1% active;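 active = compounds causing at least 50% loss of cell viability in the single-dose screen, relative to plate controls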
SENP7 block: blocks the human protease SENP7. inhibition, % at 5 µM. 330,000 tested, 1.5% active. recombinant SENP7, Z-RLRGG-aminoluciferin luminescence, 40 min. AID 434973. Q9BQF6;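 active = inhibition above about 50% at the single test dose, limit read from the data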;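 also: plate controls were DMSO with enzyme for no effect and no enzyme buffer wells for full effect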
SENP8 confirm: human SENP8 inhibition, confirmed; shares compounds with SENP7 block; Recombinant SENP8, Z-RLRGG-aminoluciferin luminescence, 60 min; inhibition, % at 12.5 µM; 6,200 tested, 40% active;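 active = mean inhibition across replicates above about 50%, limit read from the data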
SENP6 confirm: confirmation of human SENP6 protease inhibitors | inhibition, % at 12.5 µM | AID 488915 | shares compounds with SENP7 block | 6,200 tested, 58% active | recombinant SENP6, Z-RLRGG-aminoluciferin luminescence
SENP7 confirm: confirmation of human SENP7 protease inhibitors | shares compounds with SENP7 block | 6,200 tested, 69% active | inhibition, % at 12.5 µM | AID 488917 | recombinant SENP7, Z-RLRGG-aminoluciferin luminescence, 40 min
Casp3 select: selectivity test for SENP inhibitors: human caspase-3 inhibition; shares compounds with SENP7 block; purified caspase-3, Z-DEVD-aminoluciferin luminescence, 60 min; inhibition, % at 12.5 µM; 6,200 tested, 60% active; AID 488918;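 active = mean inhibition above about 50%, limit read from the data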;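 also: plate controls were enzyme with DMSO for no effect and wells without caspase-3 for full effect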
SENP luc ctr: interferes with luciferase luminescence in SENP counter-screen. shares compounds with SENP7 block. Pre-incubated SENP8/Z-RLRGG-aminoluciferin, luciferase luminescence interference. inhibition, % at 12.5 µM. 6,200 tested, 39% active;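 active = mean inhibition above about 50% when retested at one dose, limit read from the data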;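 also: plate controls were DMSO wells with completed reaction for no effect and substrate without enzyme for full effect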
* marks the source's active call; other numbers are inactive results; . = no result shown. A selection: hits, their analogues and other compounds. The true share with any hit is near 3%.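 The calls were made as follows, unless noted: active = mean inhibition above about 50% in the one-dose retest (limit read from the data); inactive = the rest.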

SMILES | SENP8 block-1 | SENP8 block-2 | PPC-1+TRAIL kill | SENP6 inh | C8 TRAIL sens | SENP7 block | SENP8 confirm | SENP6 confirm | SENP7 confirm | Casp3 select | SENP luc ctr
N/C(=N/OCC(=O)Nc1cccc2ccccc12)c1nonc1N | -7.3 | 2.7 | 4.8 | -7.5 | -6.5 | 6.8 | . | . | . | . | .
O=[N+]([O-])c1ccc(O)c(C=Nc2cccc3ncccc23)c1 | 74.7* | 2.0 | . | 89.9* | 5.9 | 41.8 | 1.8 | 2.3 | -1.7 | 2.0 | -1.3
COc1ccc(-c2cc3nc4n(c(=O)c3s2)CCCCC4)cc1 | 30.4 | -402.6 | 31.2 | 45.9 | 27.4 | 18.3 | . | . | . | . | .
Cc1ccc(C(=O)Nc2ccc(NC(=O)c3ccc(C)o3)cc2)o1 | 0.8 | -9.7 | . | 18.4 | -9.8 | -3.9 | . | . | . | . | .
CC1=NN(C(N)=S)C(=O)C1N=Nc1cccc2ccccc12 (configuration not stated) | . | . | 13.1 | . | . | . | . | . | . | . | .
O=C(Nc1ccc(Cl)cc1)Nc1cccc(C(=O)O)c1 | 94.9* | 13.7 | 27.3 | 94.9* | 64.9* | 96.8* | 98.8* | 99.2* | 103.5* | 86.7* | 98.2*
COc1nc(C)ccc1-c1noc(-c2ccccn2)n1 | 22.7 | 2.2 | 31.3 | 47.8 | 46.8 | 52.8* | 45.4 | 50.9* | 86.3* | 83.3* | 25.2
Nc1c(C(=O)Nc2cccc(F)c2)nnn1-c1ccc2c(c1)OCCO2 | 16.6 | 9.5 | . | 42.8 | 7.2 | 83.3* | 14.3 | 23.2 | 93.9* | 69.2* | 12.8
Cc1ccccc1C(=O)Nc1scc(-c2ccc(Br)cc2)c1C(=O)O | 75.0* | -46.9 | . | 86.3* | -0.4 | 1.4 | 2.2 | 53.1* | 11.6 | 52.3* | 4.3
Cc1ccc(NC(=O)c2ccn(C)n2)c(Br)c1 | 42.3 | 18.0 | 34.8 | 60.8* | 41.3 | 44.0 | 46.6 | 41.9 | 80.6* | 68.3* | 61.2*
CCOC(=O)CSC1=NC(=O)/C(=C\c2ccc(OC(C)=O)cc2)S1 | 47.3 | 22.5 | 9.9 | 71.9* | 2.8 | 78.2* | 56.9* | 52.0* | 73.4* | 40.8 | 77.1*
C=CC[C@@]12C=C(OC)C(=O)C(OC)=C1O[C@H](c1ccc3c(c1)OCO3)[C@H]2C | 2.0 | 12.7 | . | 0.8 | 0.7 | -8.4 | . | . | . | . | .
Cc1ccc(C)c(NC(=O)C2CCCN(c3cnccn3)C2)c1 (configuration not stated) | 0.0 | -439.1 | . | 7.7 | -4.7 | 2.8 | . | . | . | . | .
CC(C)=NOC(=O)c1ccc(-c2ccccc2)cc1 | 57.9* | 28.6 | -7.7 | 76.6* | -2.4 | 72.4* | 75.0* | 75.9* | 90.1* | 71.0* | 67.3*
Cc1cc(C(=O)N/N=C/c2c(C)nn(-c3ccccc3)c2C)n[nH]1 | -3.1 | 8.4 | 13.7 | -3.9 | 11.6 | -6.8 | . | . | . | . | .
CCOC(=O)[C@]12CCCC=C1N(Cc1cccc3ccccc13)C(=O)[C@H](CC(=O)N1CCCC1)C2 | . | 16.6 | . | . | 1.2 | . | . | . | . | . | .
CCc1ccc2oc(-c3cc(N)ccc3O)nc2c1 | 93.6* | -138.0 | 15.3 | 97.4* | 65.4* | 92.3* | 67.9* | 94.4* | 98.8* | 85.7* | 15.6
O=C(Nc1nc2ccccc2[nH]1)C1CC1 | -6.2 | 20.8 | 6.3 | -31.7 | 23.5 | -13.0 | . | . | . | . | .
O=C(Nc1ccc(Cl)cc1)c1ccc(Br)cc1F | 44.4 | 13.9 | 25.1 | 50.7* | 23.0 | 49.8 | 19.9 | 40.0 | 40.5 | 40.5 | 8.5
CC(C)CN(C(=O)CSc1nn(-c2ccc(Cl)cc2)c(=S)s1)C1CCS(=O)(=O)C1 (configuration not stated) | 2.2 | 6.3 | 27.9 | -8.3 | -1.8 | 2.6 | . | . | . | . | .
